An excerpt weighted towards active compounds, which were near 4.7% of everything screened.
D1 PAM – Potentiators of Human D1 Dopamine Receptor: qHTS; D(1A) dopamine receptor (Homo sapiens), P21728; potentiation, % at 10 µM; HEK293 TREx D1 cells, calcium flux, dopamine EC20 potentiation; hit rate 0.036% among 360,000; in the data active = potentiation above about 30%; note: 0% is about no effect
Target sequence (P21728 whole entry, looked up): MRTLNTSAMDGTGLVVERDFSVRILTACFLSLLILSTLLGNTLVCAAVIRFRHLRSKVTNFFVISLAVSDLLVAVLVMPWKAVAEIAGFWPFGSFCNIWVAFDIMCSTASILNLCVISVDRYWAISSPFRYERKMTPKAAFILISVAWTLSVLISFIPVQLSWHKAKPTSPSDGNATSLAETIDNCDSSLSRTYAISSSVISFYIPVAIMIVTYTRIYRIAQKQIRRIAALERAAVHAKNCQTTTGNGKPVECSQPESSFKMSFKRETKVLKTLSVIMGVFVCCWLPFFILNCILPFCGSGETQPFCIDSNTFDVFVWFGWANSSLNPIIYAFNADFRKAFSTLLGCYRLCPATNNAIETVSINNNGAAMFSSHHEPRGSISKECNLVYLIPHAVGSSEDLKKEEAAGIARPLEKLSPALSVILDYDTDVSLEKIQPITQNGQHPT
D1 ag – Allosteric Agonists of the Human D1 Dopamine Receptor: qHTS | HEK293 T-REx D1 cells, calcium flux, agonist mode | D(1A) dopamine receptor (Homo sapiens), P21728 | hit rate 1% among 360,000 | activation, % at 2 µM; note: 0% is about no effect
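Agonism was scored from calcium flux recorded over 180 s (1 read/s) after pintool compound addition, following a 10-cycle baseline. Cells were inducible force-coupled HEK293 TREx D1, plated overnight at 30 C and loaded with no-wash calcium dye.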
TRHR PAM – qHTS for Small Molecule Agonists and Allosteric Enhancers of Human TRH Receptor: Primary Screen for Enhancers | Thyrotropin-releasing hormone receptor (Homo sapiens), P34981 | TRHR cells, fluo-8 calcium fluorescence, EC20 TRH enhancement | hit rate 0.66% among 360,000 | AID 493056, 2011 | enhancement, % at 2 µM; in the data active = enhancement above about 30%; note: 0% is about no effect
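TRHR-expressing cells loaded with fluo-8 calcium dye were read kinetically (ex 480/em 530) during compound addition, then stimulated with an EC20 of TRH (10 nM final). Enhancement of the Gq-mediated intracellular calcium response was scored.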
TRHR agonist – qHTS for Small Molecule Agonists and Allosteric Enhancers of Human TRH Receptor: Primary Screen for Agonists; Thyrotropin-releasing hormone receptor (Homo sapiens), P34981; TRHR cells, calcium flux fluo-8, FDSS agonist mode; activation, % at 2 µM; hit rate 0.18% among 360,000; AID 493084, 2011; note: 0% is about no effect
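TRHR-expressing cells, plated overnight in medium with 10% serum, were loaded with fluo-8 calcium dye at room temperature. After a 10 s baseline, library compound was pin-added and calcium release was recorded kinetically (ex 480/em 530) as agonist response.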
D1 antag – Antagonist of Human D 1 Dopamine Receptor: qHTS; D(1A) dopamine receptor (Homo sapiens), P21728; HEK293 TREx D1 cells, calcium flux, dopamine EC80; active compounds read low; activity change, negative = inhibition, % at 10 µM; hit rate 3.2% among 360,000; in the data active = activity change below about -30%; note: % is set by controls: 0 for no effect and ±100 for the full control effect
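Inducible Hek293 Trex D1 cells (tetracycline, overnight, 30 C). Calcium dye 30–90 min RT. Antagonist mode: EC80 dopamine added after 180 s compound read.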
* hit, by the source's call; ! = a repeat was not active. Cut-off read from the data, not from the text of the source, unless noted: active = activation above about 30%; inactive = the rest.

SMILES	D1 PAM	D1 ag	TRHR PAM	TRHR agonist	D1 antag
Cc1cc(C(=O)N2CCCC(N3CCN(c4cccc(Cl)c4)CC3)C2)n(C)n1 (stereo not given)	-4.1	6.1	-0.2	0.0	14.8
O=[N+]([O-])c1ccc(-c2ccc(/C=N/Nc3nc(N4CCCCC4)nc(N4CCCCC4)n3)o2)cc1	-2.2	46.8*	0.7	14.0	-2.1
O=C(COC(=O)CCC1CCCC1)Nc1cccc(S(=O)(=O)N2CCOCC2)c1	0.8	1.3	-7.3	-0.6	-9.4
CCOc1ccc(N=C2NC(=O)C(CC(=O)Nc3ccccc3)S2)cc1 (stereo not given)	-3.2	1.1	0.5	-0.1	-2.6
Cc1nc(CC(=O)Nc2nc(C(C)(C)C)cs2)cs1	-7.4	11.9	15.4	-1.2	-38.4*
CCC1CN(C(=O)N2CCC(C(=O)NCCc3ccc(OC)cc3OC)CC2)c2cc(C)ccc2O1 (stereo not given)	0.4	1.1	3.7	-0.1	9.1
COC(=O)c1ccc(Oc2coc3cc(OCc4cnn(-c5ccccc5)c4)ccc3c2=O)cc1	-3.5	3.6	0.0	0.4	-38.2*
O=[S+]([O-])(c1ccc2c(c1)OCCO2)N1CCN([S+](=O)([O-])c2ccccc2Br)CC1	9.9	3.0	-4.4	1.0	-3.6
C=CCNC(=O)/C(=C/c1cn(-c2ccccc2)nc1-c1cccc([N+](=O)[O-])c1)NC(=O)c1ccccc1	-1.0	2.8	4.3	-0.2	-19.4
COc1ccc(Cl)cc1N=C1NC(=O)CC(C(=O)Nc2ccccc2C(F)(F)F)S1 (stereo not given)	-1.8	-0.9	5.4	0.4	-2.1
CCc1nn(CC(=O)Nc2ccc(C)c(F)c2)c(=O)c2cc3cc(C)ccc3n12	-1.6	1.0	0.5	-0.7	2.0
Cc1nn(C)c(Oc2ccc(Cl)cc2)c1C(=O)O	-8.4	1.5	-5.0	0.2	-33.3*
CC1=C(C(=O)NCc2ccc(Cl)cc2)C2(CCCCCC2)OC1=O	4.2	44.9*	4.6	-0.5	7.7
Cc1cc(NS(=O)(=O)c2ccc(NC(=O)COc3c(C)cc(Br)cc3C)cc2)no1	-6.1	88.2*!	2.5	-0.8	5.5
CC(=O)c1ccc(OCCCC(=O)N2CCN(S(=O)(=O)c3cc(C)ccc3C)CC2)cc1	-6.4	2.6	-2.9	-0.5	-22.6
O=C(NCCCN1CCOCC1)c1ccc(CSc2ccc(Cl)cc2)cc1	-13.8	23.7	-2.0	-0.4	-35.4*
O=c1oc2c(F)cc(F)cc2cc1S(=O)(=O)c1ccc(F)cc1	-1.2	69.2*	7.3	-0.9	6.0
COc1ccc(-c2n[nH]c3c2CN(C(=O)c2ccccc2)CC3)cc1	-4.1	1.8	15.2	-0.9	-4.6
Cc1ccc(C)c(CN2C(=O)c3ccccc3S(=O)c3ccc(C(=O)N4CCN(c5cccc(Cl)c5)CC4)cc32)c1 (stereo not given)	-3.0	7.3	4.9	1.8	5.2
O=C(CCc1ccccc1)N1CCN(S(=O)(=O)c2cccs2)CC1	-3.1	3.3	-0.1	0.1	-39.7*
Nc1nc(Nc2ccccc2F)sc1C(=O)c1ccccc1	6.1	34.5*	21.6	-2.8	7.4
O=C(Nc1ccc(OC(F)(F)F)cc1)C1CC(c2ccc(F)cc2)=NO1 (stereo not given)	-3.3	7.7	-4.9	-0.4	-35.3*
CC(=O)NC(=O)c1nnn(Cc2ccccc2)c1NC(C)=O	-12.4	1.5	33.9*	-0.3	12.6
CCC1=C(OC(=O)N(CC)CC)N2C(=O)OC(=NCc3ccccc3)[C@]2(C)[C@H]2C1=CC[C@H]1C(=O)N(CC)C(=O)[C@H]12	-7.9	1.1	-6.4	-0.4	-34.5*
O=C(Nc1ccc(S(=O)(=O)N2CCOCC2)cc1)c1ccc(S(=O)(=O)N2CCOCC2)cc1	-0.2	1.9	7.6	1.0	2.1
SMILES	D1 PAM	D1 ag	TRHR PAM	TRHR agonist	D1 antag
COC(=O)c1ccccc1NC(=O)Cn1ncc2c(C)n(Cc3ccc(F)cc3)c(C)c2c1=O	-2.9	2.7	-3.5	0.9	-70.7*
COc1ccccc1CNc1nc(-c2ccco2)nn1C(=O)c1ccccc1[N+](=O)[O-]	-1.6	0.2	-2.3	-0.2	2.8
Cc1ccc(-c2noc(CNC(=O)COc3cc(C)c(Br)c(C)c3)n2)cc1	0.8	7.1	-4.4	1.5	8.1
CC1Cc2cc(S(=O)(=O)NCc3ccc(N(C)C)cc3)ccc2N1C(=O)C1CCC1 (stereo not given)	0.9	5.9	45.2*	-0.5	-16.2
O=C(CCn1ccc2cc(S(=O)(=O)N3CCCC3)ccc21)NCc1cccc(F)c1	0.1	1.3	-12.0	-1.4	-32.6*!
CC(=O)C1[C@H](N(C)C)CC2C3CC=C4CC(O)CC[C@]4(C)C3CC[C@@]21C (stereo not given in full)	7.0	4.9	0.0	1.2	4.0
CC(=O)N1CCC(N(Cc2ccc(C)o2)C(=O)Nc2ccccc2F)CC1	-0.3	1.9	0.5	-0.5	1.9
CCC(=O)NC1(C(F)(F)F)C(=O)Nc2c1c(=O)n(C)c(=O)n2C (stereo not given)	-8.0	4.3	-2.9	0.5	-60.2*
CCCCNC(=S)NNC(=O)c1csc(C(C)C)c1	-4.0	-0.5	2.8	0.2	-45.3*
CCOC(=O)c1cccc(NC(=O)c2cc3ccccn3n2)c1	-3.6	1.7	-0.7	-0.3	13.1
CCOc1ccc(S(=O)(=O)NCC(c2ccc(N(C)C)cc2)N2CCCC2)cc1 (stereo not given)	-0.1	-0.2	0.4	-0.5	-2.7
COC(=O)c1scc(-c2ccc(C)cc2)c1S(=O)(=O)N1CCN(c2ccccc2F)CC1	-4.8	0.9	-6.8	-0.5	0.4
CCOc1ccc(-c2cc3c(=O)n(Cc4nc(-c5ccc(OCC)c(OC)c5)oc4C)ccn3n2)cc1Cl	0.8	-0.2	3.8	1.2	-3.5
Cc1cccc(/C=N/NC(=O)C2CCCNC2=O)c1 (stereo not given)	-4.3	2.4	2.5	-0.4	-84.5*
O=C(Nc1ccc(S(=O)(=O)N2CCCCCC2)cc1)c1[nH]ncc1[N+](=O)[O-]	-6.0	7.3	0.2	0.1	-33.6*
O=C(CCCn1c(=O)[nH]c2cc(Cl)ccc2c1=O)NCCCN1CCN(c2ccc(F)cc2)CC1	-12.1	-1.3	16.3	-0.3	-65.6*
CCOC(=O)c1ccccc1NC(=O)Cn1c(=O)n(CCCC(=O)NCc2ccc3c(c2)OCO3)c(=O)c2ccccc21	4.4	-1.4	2.9	0.0	-6.9
C=CCOc1ccc(/C=N\NC(N)=S)cc1	-5.0	-0.4	33.2*	-0.7	-61.9*
N#Cc1cccc(Nc2ncnc3c2cnn3-c2cccc(Cl)c2)c1	-3.8	0.5	-4.4	0.2	-48.6*
O=C(c1ccc2c(c1)CCN2S(=O)(=O)c1ccc(Cl)cc1)N1CCN(c2ccc(F)cc2)CC1	1.9	0.2	-3.7	0.7	-3.6
O=C(Nc1c2c(nc3ccccc13)CCCC2)c1ccccc1F	-4.0	0.7	4.0	0.2	-37.3*
COc1ccc(-c2cc(C(F)(F)F)nc(SCC(=O)N3CCCCC3)n2)cc1	-7.2	3.7	4.8	0.5	-16.1
CN(C)c1ccc(/C=c2\sc3nc(-c4ccccc4)nn3c2=O)cc1	-9.2	6.4	-2.7	5.5	-57.1*
COc1cccc(CNC(=O)C2CCN(S(=O)(=O)c3cnc[nH]3)CC2)c1	-0.6	4.9	-2.8	0.5	-39.1*

Bioassay records from PubChem.
